From PubChem BioAssay AID1159580 (chemical genetic matrix, 2015)
In all, about 5,500 compounds went through this assay and about 2,000 (36%) were called active. Inconclusive results (about 18%) are left out. No stated cut-off is given here; in the data, active means normalized growth mostly below about 0.91 (no sharp cut-off); inconclusive means no clear call, values can overlap the other calls; inactive means mostly above about 0.92. The list shows a part of the results.

Test: chemical genetic growth profiling, strain panel (AID 1159580);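 further: tested at 20 µM; growth read once vehicle control cultures reached saturation at 30 °C; 1 = growth at the plate median or of vehicle wells; lower values mean less growth of the strain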
Details: S. cerevisiae deletion strains, growth OD
[1] = locus YAR019C, strain CDC15, hits give low values
[2] = locus YBL105C, strain PKC1, hits give low values
[3] = locus YBR135W, strain CKS1, hits give low values
[4] = locus YBR136W, strain MEC1, hits give low values
[5] = locus YBR160W, strain CDC28, hits give low values
[6] = locus YDL017W, strain CDC7, hits give low values
[7] = locus YDL028C, strain MPS1, hits give low values
[8] = locus YDL101C, strain DUN1, hits give low values
[9] = locus YDL108W, strain KIN28, hits give low values
[10] = locus YDL132W, strain cdc53, hits give low values
[11] = locus YDL214C, strain PRR2, hits give low values
[12] = locus YDR052C, strain DBF4, hits give low values
[13] = locus YDR054C, strain cdc34, hits give low values
[14] = locus YDR226W, strain ADK1, hits give low values
[15] = locus YDR477W, strain SNF1, hits give low values
[16] = locus YER123W, strain YCK3, hits give low values
[17] = locus YER133W, strain GLC7, hits give low values
[18] = locus YFL009W, strain cdc4, hits give low values
[19] = locus YFL029C, strain CAK1, hits give low values
[20] = locus YFR003C, strain YPI1, hits give low values
[21] = locus YFR019W, strain FAB1, hits give low values
[22] = locus YFR028C, strain CDC14, hits give low values
[23] = locus YGR040W, strain KSS1, hits give low values
[24] = locus YGR052W, strain FMP48, hits give low values
[25] = locus YGR092W, strain DBF2, hits give low values
[26] = locus YHR030C, strain SLT2, hits give low values
[27] = locus YHR079C, strain IRE1, hits give low values
[28] = locus YHR082C, strain KSP1, hits give low values
[29] = locus YHR205W, strain SCH9, hits give low values
[30] = locus YIL147C, strain SLN1, hits give low values
[31] = locus YJL095W, strain BCK1, hits give low values
[32] = locus YJL128C, strain PBS2, hits give low values
[33] = locus YJL157C, strain FAR1, hits give low values
[34] = locus YJR016C, strain ILV3, hits give low values
[35] = locus YJR066W, strain TOR1 (second series), hits give low values
[36] = locus YJR066W, strain TOR1, hits give low values
[37] = locus YKL048C, strain ELM1, hits give low values
[38] = locus YKL067W, strain YNK1, hits give low values
[39] = locus YKL101W, strain HSL1, hits give low values
[40] = locus YKL193C, strain SDS22, hits give low values
[41] = locus YKL203C, strain TOR2, hits give low values
[42] = locus YLR113W, strain HOG1, hits give low values
[43] = locus YLR133W, strain CKI1, hits give low values
[44] = locus YLR403W, strain SFP1, hits give low values
[45] = locus YML070W, strain DAK1, hits give low values
[46] = locus YMR001C, strain CDC5, hits give low values
[47] = locus YMR205C, strain PFK2 (second series), hits give low values
[48] = locus YMR277W, strain FCP1, hits give low values
[49] = locus YNL006W, strain LST8, hits give low values
[50] = locus YNL020C, strain ARK1, hits give low values
[51] = locus YNL161W, strain CBK1, hits give low values
[52] = locus YNL183C, strain NPR1, hits give low values
[53] = locus YNL207W, strain RIO2, hits give low values
[54] = locus YNL222W, strain SSU72, hits give low values
[55] = locus YNL307C, strain MCK1 (second series), hits give low values
[56] = locus YOL078W, strain AVO1, hits give low values
[57] = locus YOL136C, strain PFK27, hits give low values
[58] = locus YOR061W, strain CKA2, hits give low values
[59] = locus YOR119C, strain RIO1, hits give low values
[60] = locus YOR231W, strain MKK1, hits give low values
[61] = locus YOR329C, strain SCD5, hits give low values
[62] = locus YPL031C, strain PHO85, hits give low values
[63] = locus YPL153C, strain RAD53, hits give low values
[64] = locus YPL204W, strain HRR25, hits give low values
[65] = locus YPL209C, strain IPL1, hits give low values
[66] = locus YPL256C, strain CLN2, hits give low values
[67] = locus YPR025C, strain CCL1, hits give low values
[68] = locus YPR106W, strain ISR1, hits give low values
[69] = locus YPR111W, strain DBF20, hits give low values
[70] = strain NNK1, hits give low values
[71] = strain TSCII, hits give low values

Measured: normalized growth

COc1ccc(/C=C2/C(=O)Nc3ccccc32)cc1
active: [1] 0.877 | [2] 0.884 | [3] 0.89 | [6] 0.893 | [8] 0.909 | [9] 0.892 | [10] 0.873 | [12] 0.898 | [14] 0.867 | [18] 0.868 | [20] 0.885 | [22] 0.871 | [26] 0.667 | [30] 0.892 | [34] 0.878 | [40] 0.877 | [42] 0.758 | [44] 0.652 | [46] 0.88 | [48] 0.867 | [49] 0.895 | [51] 0.874 | [53] 0.866 | [56] 0.879 | [61] 0.891 | [65] 0.894 | [66] 0.691 | [68] 0.892 | [70] 0.866 | [71] 0.863
inactive: [4] 0.894 | [5] 0.899 | [7] 0.896 | [11] 0.84 | [13] 0.917 | [15] 0.762 | [16] 0.858 | [17] 0.777 | [19] 0.879 | [21] 0.887 | [23] 0.776 | [24] 0.836 | [25] 0.733 | [27] 0.686 | [28] 0.827 | [29] 0.577 | [31] 0.774 | [32] 0.839 | [33] 0.83 | [35] 0.692 | [36] 0.729 | [37] 0.887 | [38] 0.89 | [39] 0.906 | [41] 0.859 | [43] 0.845 | [45] 0.859 | [47] 0.866 | [50] 0.841 | [52] 0.821 | [54] 0.894 | [55] 0.873 | [57] 0.825 | [58] 0.861 | [59] 0.899 | [60] 0.877 | [62] 0.748 | [63] 0.788 | [64] 0.708 | [67] 0.912 | [69] 0.89

Cc1ccc(C)n1-c1ccc(/C=C2/C(=O)Nc3ccccc32)cc1
inactive: [1] 0.957 | [2] 0.973 | [3] 0.975 | [4] 0.972 | [5] 0.962 | [6] 0.971 | [7] 0.964 | [8] 0.979 | [9] 0.968 | [10] 0.974 | [11] 0.91 | [12] 0.986 | [13] 0.983 | [14] 0.968 | [15] 0.931 | [16] 0.903 | [17] 0.932 | [18] 0.947 | [19] 0.957 | [20] 0.981 | [21] 0.948 | [22] 0.976 | [23] 0.945 | [24] 0.925 | [25] 0.839 | [27] 0.832 | [28] 0.907 | [29] 0.857 | [30] 0.97 | [31] 0.878 | [32] 0.973 | [33] 0.923 | [34] 0.972 | [35] 0.912 | [36] 0.794 | [37] 0.963 | [38] 0.887 | [39] 0.939 | [40] 0.979 | [41] 1.02 | [43] 0.926 | [44] 0.925 | [45] 0.916 | [46] 0.97 | [47] 0.932 | [48] 0.957 | [49] 0.976 | [50] 0.936 | [51] 0.975 | [52] 0.936 | [53] 0.974 | [54] 0.978 | [55] 0.947 | [56] 0.972 | [57] 0.9 | [58] 0.932 | [59] 0.942 | [60] 0.863 | [61] 0.977 | [62] 0.931 | [63] 0.92 | [64] 0.935 | [65] 0.977 | [67] 0.971 | [68] 0.968 | [69] 0.958 | [70] 0.959 | [71] 0.967
active: [26] 0.662 | [42] 0.837 | [66] 0.855

COc1cc(OC)c(/C=C2/C(=O)Nc3ccccc32)c(OC)c1
inactive: locus YAL013W, strain DEP1, hits give low values 1.01 | locus YAL040C, strain CLN3, hits give low values 0.983 | locus YCL061C, strain MRC1 (second series), hits give low values 1.01 | locus YDR150W, strain NUM1, hits give low values 1.01 | locus YDR363W, strain ESC2, hits give low values 0.984 | locus YER002W, strain NOP16, hits give low values 1.02 | locus YJR075W, strain HOC1, hits give low values 1.01 | locus YMR307W, strain GAS1, hits give low values 1.01 | locus YNL153C, strain GIM3, hits give low values 0.914 | locus YNL175C, strain NOP13, hits give low values 0.972 | locus YNL197C, strain WHI3, hits give low values 0.979 | locus YNL224C, strain SQS1, hits give low values 0.996 | locus YNL322C, strain KRE1, hits give low values 1 | locus YOR083W, strain WHI5 (second series), hits give low values 0.967

O=C1Nc2ccccc2/C1=C/c1ccc(Oc2ccccc2)nc1
inactive: [1] 0.965 | [2] 0.959 | [3] 0.957 | [4] 0.975 | [5] 0.962 | [6] 0.973 | [7] 0.966 | [8] 0.96 | [9] 0.967 | [10] 0.962 | [11] 0.866 | [12] 0.98 | [13] 0.948 | [14] 0.96 | [15] 0.874 | [16] 0.885 | [17] 0.898 | [18] 0.959 | [19] 0.975 | [20] 0.964 | [21] 0.95 | [22] 0.959 | [23] 0.892 | [24] 0.844 | [25] 0.803 | [27] 0.836 | [28] 0.82 | [29] 0.788 | [30] 0.947 | [31] 0.835 | [32] 0.877 | [33] 0.891 | [34] 0.967 | [35] 0.851 | [36] 0.775 | [37] 0.894 | [38] 0.857 | [39] 0.879 | [40] 0.959 | [41] 0.944 | [43] 0.86 | [44] 0.826 | [45] 0.915 | [46] 0.967 | [47] 0.889 | [48] 0.95 | [49] 0.975 | [50] 0.869 | [51] 0.976 | [52] 0.811 | [53] 0.962 | [54] 0.956 | [55] 0.843 | [56] 0.962 | [57] 0.897 | [58] 0.843 | [59] 0.867 | [60] 0.858 | [61] 0.967 | [62] 0.858 | [63] 0.845 | [64] 0.847 | [65] 0.971 | [67] 0.956 | [68] 0.957 | [69] 0.945 | [70] 0.971 | [71] 0.965
active: [26] 0.615 | [42] 0.846 | [66] 0.859
